Screening results deposited in PubChem by National Center for Advancing Translational Sciences (NCATS).
POLK inh: blocks human DNA polymerase kappa activity. Q9UBT6. purified Pol kappa, fluorescent DNA synthesis assay, 10 min. AID 588579. 400,000 compounds, 0.53% hits. Potency, µM (titrated, usually from 107 µM), for inactives: at the highest dose activity, negative = inhibition, hits mostly inhibitors; note: potency is the fitted concentration of half-maximal effect; % is set by controls: 0 for no effect and ±100 for the full control effect
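Kinetic fluorescence readout at 0 and 10 min followed reaction start with substrate at 50 nM final. Beforehand, enzyme (10 nM Pol kappa) stood 15 min with compound at room temperature; buffer-only wells were negative controls.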
PI5P4Ka inh: blocks human PI5P4K alpha kinase activity; P48426; PI5P4Kalpha enzyme, ADP-Glo luminescence, 60 min; stronger effect = lower value; max response, %; 330,000 compounds, 1.2% hits; AID 652105; active = max response of -50% or lower; inconclusive = between -30% and -50%; inactive = -30% or higher; note: value at the top dose of about 77 µM; % is set by controls: 0 for no effect and ±100 for the full control effect
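qHTS, 1536-well: enzyme/substrate mix, compound by pin tool, 5 microM ATP final; RT 60 min; ADP-Glo reagents 1 (45 min) then 2 (30 min); luminescence.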
Pol eta inh: inhibitors of human DNA polymerase eta; Q9Y253; recombinant Pol eta, fluorescent DNA replication assay; Potency, µM (top dose mostly 114 µM), for inactives: top-dose activity change, negative = inhibition, actives largely listed as inhibitors; 390,000 compounds, 1.2% hits; note: potency is the fitted concentration of half-maximal effect; % is set by controls: 0 for no effect and ±100 for the full control effect
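Pol eta (10 nM) was preincubated with compounds for 15 min at room temperature, after which fluorescent replication substrate (50 nM final) was added to start the reaction. Fluorescence was read kinetically at 0 and 10 min.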
WRN inhibitor: WRN helicase (human) inhibition | WRN helicase unwinding, fluorescent forked duplex, kinetic | AID 651768 | 360,000 compounds, 0.46% hits | Potency, µM (series often up to 114 µM), inactives show top-dose activity change, negative = inhibition, most hits filed as inhibitors | Q14191; note: potency is the fitted concentration of half-maximal effect; % is set by controls: 0 for no effect and ±100 for the full control effect; nearly all actives have a fitted effect of over 55% in size
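Primary qHTS, 1536-well format. 20 nM WRN + compound, 15 min RT; start with 100 nM forked fluorophore/quencher duplex, 2 mM ATP (final); kinetic read ex 525/em 598 nm.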
POLB inh: blocks human DNA polymerase beta activity. Pol beta primer extension/strand displacement, fluorescence kinetic. Potency, µM (top dose mostly 114 µM), without a hit: at the highest dose activity change, negative = inhibition, usual class: inhibitors. 340,000 compounds, 1.3% hits. AID 485314; note: potency is the fitted concentration of half-maximal effect; % is set by controls: 0 for no effect and ±100 for the full control effect
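Pol beta (10 nM) and compounds were preincubated 15 min at room temperature, then 50 nM substrate (final) started primer extension/strand displacement. Reads were taken at 0 and 10 min; concentration-response data were fitted to a four-parameter Hill equation.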
Pol iota inh: blocks human DNA polymerase iota activity. Pol iota fluorescent replication assay, 10 min. Potency, µM (top dose mostly 115 µM), for the others: at the highest dose activity, negative = inhibition, usual class: inhibitors. 390,000 compounds, 1% hits. Q9UNA4; note: potency is the fitted concentration of half-maximal effect
Target sequence (Q9UNA4 whole entry, looked up): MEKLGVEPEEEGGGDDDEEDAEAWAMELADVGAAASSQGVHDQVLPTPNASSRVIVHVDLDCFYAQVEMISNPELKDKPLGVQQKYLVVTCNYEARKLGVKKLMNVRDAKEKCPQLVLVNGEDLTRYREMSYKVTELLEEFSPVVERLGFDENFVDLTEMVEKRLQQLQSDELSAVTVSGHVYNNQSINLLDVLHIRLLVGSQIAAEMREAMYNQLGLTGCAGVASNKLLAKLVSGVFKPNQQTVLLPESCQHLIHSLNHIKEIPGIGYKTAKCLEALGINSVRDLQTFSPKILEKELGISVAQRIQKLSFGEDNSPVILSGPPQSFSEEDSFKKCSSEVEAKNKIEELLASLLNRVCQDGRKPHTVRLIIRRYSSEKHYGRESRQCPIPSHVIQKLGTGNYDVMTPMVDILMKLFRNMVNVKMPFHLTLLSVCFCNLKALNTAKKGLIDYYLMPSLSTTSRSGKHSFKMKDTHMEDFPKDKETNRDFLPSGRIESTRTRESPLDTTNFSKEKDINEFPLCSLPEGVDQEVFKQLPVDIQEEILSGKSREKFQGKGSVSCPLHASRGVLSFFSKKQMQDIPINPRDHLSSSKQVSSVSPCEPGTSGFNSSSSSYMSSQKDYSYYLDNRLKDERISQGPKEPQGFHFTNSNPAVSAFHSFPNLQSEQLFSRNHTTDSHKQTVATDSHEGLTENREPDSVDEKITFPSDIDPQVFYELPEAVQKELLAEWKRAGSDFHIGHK
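Pol iota at 10 nM preincubated 15 min with compounds at room temperature; reaction started with fluorescent substrate, 50 nM final. Fluorescence read kinetically at 0 and 10 min; buffer-only wells as negative control.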
* marks the source's active call; other numbers are inactive results; ? = inconclusive; . = not tested or not shown; [ ] = remark or other dose. The list is not random: actives were taken first. Their share in the collection is about 2.8%. Unless noted, calls come from the whole dose curve; as a rule, active = well fitted curve in the direction sought with a large enough effect; inconclusive = small, poorly fitted or top-dose-only effect, or another doubt; inactive = no such curve, though single readings can be large; an effect the other way counts as inactive or inconclusive.

SMILES	POLK inh	PI5P4Ka inh	Pol eta inh	WRN inhibitor	POLB inh	Pol iota inh
CC(=O)c1c(C)[nH]c(C(=O)COc2ccc3ccc(=O)oc3c2)c1C	-34.1%	3.5	35.5µM*	4.5%[11.6 µM]	.	?
O=C(NCc1ccccn1)c1ccc(Cn2c(=S)[nH]c3ccccc3c2=O)cc1	-11.2%	3.6	-17.4%	-7.2%	?	50.1µM*
COc1ccc(NC(=O)CSC2=Nc3ccccc3C3=NC(CCC(=O)NC4CCCCC4)C(=O)N23)cc1Cl (stereo unspecified)	7.4%	.	-22.7%	.	-25.1%	19.8%
O=C(c1csnn1)N1CCC2(CCCN(c3ccc(-c4ccccc4)cc3)C2)CC1	-1.1%[60.1 µM]	.	.	.	.	.
CCOC(=O)C(=O)Nc1nnc(CCc2ccccc2)s1	4.9%	-65.8*	4.9%	2.1%	17.0%	-4.6%
CC(C)CCNC(=O)COC(=O)/C=C/c1ccc2ccccc2n1	-15.7%	0.5	2.6%	-8.2%	0.3%	137.7%
O=C1NN(c2ccccc2)C(=O)/C1=C\c1ccc2c(c1)OCO2	-2.9%	1.8	2.5%	?	3.7%	109.6%
CC(C)[C@H](NC(=O)c1ccc(F)cc1)C(=O)N(C)Cc1cccs1	-14.9%	-2.4	?	8.9%	.	27.1%
O=C(NCc1ccccc1Cl)c1ccc2c(c1)N(Cc1ccccc1)C(=O)CS2	-4.3%[60.1 µM]	.	-16.6%	.	1.6%	15.6%
CCN(CC(=O)Nc1c(F)cccc1F)C(=O)CNC(=O)c1cccc(C)c1	0.4%	4.3	-9.7%	-15.8%[57.1 µM]	30.2%	17.7%
Cc1c2c(=O)n(-c3nc4ccccc4s3)nc-2cc(O)n1Cc1ccccc1	?	-78.5*	44.7µM*	-8.9%[11.6 µM]	?	35.5µM*
O=C(CSc1nc2cc(Cl)ccc2s1)NC(=O)NCc1ccco1	?	.	35.5µM*	?	44.7µM*	19.4%
COc1ccc(C(=O)NC2CCc3ccccc32)cc1OC1CCN(C(C)C)CC1 (stereo unspecified)	2.9%	-1.4	-13.9%	-22.1%	29.2%	23.5%
CCN(CC)c1ccc(NS(=O)(=O)c2cc3[nH]c(=O)c(=O)[nH]c3cc2C)c(C)c1	?	.	-24.5%	.	50.1µM*	?
O=C1N=C(N2CCCCC2)SC1=C1CCCCC1	-11.4%	-7.0	-13.7%	5.0%	2.3%	5.0%
Cc1ccc(/C=C/C(=O)O)cc1S(=O)(=O)N(C)CCO	-0.6%	-64.1*	-10.6%	-13.8%	-0.8%	-1.3%
C/C(=N\NC(=O)Cc1c[nH]c2ccccc12)c1ccc2ccccc2c1	-14.9%	-52.8*	-23.0%	-10.6%	-8.2%	124.4%
Nc1ccc(-c2nc3ccc(C(=O)O)cc3s2)cc1	-20.7%	-22.0	?	-20.4%	?	-6.8%
Cn1c(NC(=O)c2ccc(F)cc2)c(-c2ccccn2)c(=O)c2ccccc21	-19.9%	-3.8	-13.1%	1.4%	-5.2%	25.9%
COc1ccc(CCN2C(=O)c3oc4ccc(F)cc4c(=O)c3C2c2ccc(C(C)(C)C)cc2)cc1 (stereo unspecified)	-9.8%	.	-17.0%	.	32.4%	18.9%
CC1=C(C(=O)OCc2ccccc2)C(c2ccc3c(c2)OCO3)NC(=O)N1CCCC(=O)O (stereo unspecified)	7.3%	-78.3*	-1.1%	10.4%	.	-11.3%
O=S1(=O)CC(N2CC=CC2)CN1Cc1ccccc1 (stereo unspecified)	.	3.6	.	2.0%	.	.
CCOc1ccc(C(=O)Nc2c(C(=O)Nc3ccccc3OC)oc3ccccc23)cc1OCC	-16.7%	.	-5.1%	.	-0.9%	3.1%
Cc1ccc(/C=C2\SC(=S)N(C(Cc3ccccc3)C(=O)O)C2=O)cc1 (stereo unspecified)	-2.4%	11.2	79.4µM*	-7.4%	89.1µM*	10.8%
CCN(CC)C(=O)CC(c1cc(OC)c(OC)c(OC)c1)c1c(OC)cc(OC)c2ccc(=O)oc12 (stereo unspecified)	-10.5%	1.4	-1.9%	-5.7%	5.1%	-24.3%
SMILES	POLK inh	PI5P4Ka inh	Pol eta inh	WRN inhibitor	POLB inh	Pol iota inh
O=C(CCC(=O)c1cccs1)OCC(=O)N1CCN(C(=O)c2ccco2)CC1	?	?	?	31.6µM*	3.4%	?
COc1ccc2ccccc2c1C(O)c1nccn1C (stereo unspecified)	-26.5%	.	-8.8%	-22.3%	-14.0%	25.1µM*
O=C(Cn1cnc2c(oc3ccccc32)c1=O)Nc1ccc(F)cc1F	-18.3%	.	-5.4%	.	7.2%	-2.2%
O=C1OC(/C(=C\Nc2cc(Cl)ccc2O)[N+](=O)[O-])c2ccccc21 (stereo unspecified)	-14.3%	-3.2	22.4µM*	-30.1%	-7.7%	?
Cc1nc(-c2ccc(S(=O)(=O)N3CCN(c4cccc(C(F)(F)F)c4)CC3)cc2)co1	-6.9%[60.1 µM]	.	-16.9%	.	0.7%	-3.0%
Cc1c(OCc2ccc(C(=O)O)o2)ccc2c3c(c(=O)oc12)CCC3	5.3%[60.1 µM]	.	17.8µM*	-26.6%	35.5µM*	39.8µM*
O=C(Nc1ccc(C(=O)O)cc1)/C(=C\c1ccco1)NC(=O)c1ccc(Br)cc1	.	1.6	-2.0%	4.7%	.	.
COc1ccc(/C=C\C(=O)c2c(O)ccc3c(C)cc(=O)oc23)cc1	-2.8%	-3.3	-12.0%	-16.3%	4.5%	?
CC(=O)Nc1ccc(NC(=O)Cc2ccc(S(=O)(=O)N3CCCCC3)s2)cc1	-24.4%	?	12.6µM*	?	?	?
O=C(N/N=C/c1ccco1)C1CC1c1ccccc1 (stereo unspecified)	?	-50.3*	?	-31.9%	15.8µM*	31.6µM*
Cc1cccc(OCC(=O)Nc2ccc(NC(=O)c3ccco3)cc2)c1	1.1%	3.3	-9.9%	15.5%	3.0%	21.2%
Oc1[nH]c(=S)sc1/C=C1\C(c2ccccc2)=Nc2ccccc21	-33.3%	-73.7*	?	-30.3%	-0.5%	-8.7%
NC1=C(Br)C(=O)c2ncccc2C1=O	-4.5%	-0.7	17.8µM*	?	.	11.2µM*
CN(C)/C=C/c1[nH]c(=O)[nH]c(=O)c1[N+](=O)[O-]	0.7%	-79.5*	-10.5%	-5.5%	20.3%	27.7%
O=C(O)C1Cc2ccccc2CN1C(=O)CCl (stereo unspecified)	-17.1%	2.7	?	0.6%[11.6 µM]	-9.4%	148.7%
CCNc1ncc2nc(-c3cc(F)cc(F)c3)c(=O)n(CCC#N)c2n1	-5.9%[60.1 µM]	.	.	.	.	.
COc1ccccc1CCN1COc2c(cc3c(C)c(C)c(=O)oc3c2C)C1	2.4%	.	-11.8%	.	0.8%	29.4%
COc1cccc(-c2cc(C(=O)Nc3cnn(Cc4ccc(F)cc4)c3)no2)c1	-21.1%	.	-12.4%	-13.4%	37.1%	100µM*
COc1cc2c(cc1OC)C(c1ccccc1)=NCC2	-6.0%	5.1	-5.7%	1.6%	28.5%	157.1%
O=C(COC(=O)c1ccc([N+](=O)[O-])s1)NC(c1ccccc1)c1ccccc1	-17.8%	0.0	-17.1%	-4.1%	?	90.9%
CCOc1cc(CNc2cccc3ccccc23)cc(Br)c1OCC(=O)NC(C)(C)C	-7.7%	.	-18.0%	-8.5%	79.4µM*	45.6%
CCCN(CC(=O)Nc1ccccc1C)C(=O)CCl	-0.4%	2.5	18.8%	-9.2%	-14.2%	85.0%
